# Sampled rows, rich in hits. Any-hit rate of the full collection: about 2.6%.
# BRCA1 expr up: BRCA1 expression activation; MCF7-BRCA1-FFLuc reporter, luminescence, 48 h; response scale: scaled: vehicle 0%, 10 µM genistein 100%; AID 624202; Potency, µM (series often up to 46.1 µM), for the others: top-dose activation, usual class: activators; hit rate 1.1% among 380,000; further: nearly all actives have a fitted effect of over 80% in size
#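 Activators of BRCA1 expression were detected as increased firefly luciferase luminescence in engineered MCF7 cells after 48 h compound incubation. Signals were scaled to genistein 10 microM as full activation.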
# GLP1R ag: agonists of human GLP-1 receptor | P43220 | HEK293 GLP-1R CRE-luciferase, luminescence, 4-6 h; cells express a hypersensitive GLP-1R form | Potency, µM (titrated, usually from 45.6 µM), without a hit: at the top dose activation, actives largely listed as activators | hit rate 0.007% among 380,000; further: % of control where 0% means no effect
# Target sequence (P43220 whole entry, looked up): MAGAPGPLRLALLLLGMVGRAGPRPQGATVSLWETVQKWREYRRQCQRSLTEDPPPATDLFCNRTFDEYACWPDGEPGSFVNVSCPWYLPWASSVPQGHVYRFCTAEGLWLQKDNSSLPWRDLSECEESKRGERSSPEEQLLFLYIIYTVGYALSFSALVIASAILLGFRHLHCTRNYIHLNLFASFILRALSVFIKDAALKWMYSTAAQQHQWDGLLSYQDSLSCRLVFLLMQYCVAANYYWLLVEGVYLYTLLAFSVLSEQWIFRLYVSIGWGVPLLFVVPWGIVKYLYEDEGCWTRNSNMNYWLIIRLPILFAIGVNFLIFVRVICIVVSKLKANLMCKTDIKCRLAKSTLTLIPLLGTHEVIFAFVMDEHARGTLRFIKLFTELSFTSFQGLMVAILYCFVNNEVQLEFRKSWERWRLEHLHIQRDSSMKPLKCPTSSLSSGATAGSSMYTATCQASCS
# GLP1R cytotox: cytotoxicity counter-screen for GLP-1 receptor inverse agonists; AID 624418; Potency, µM (top dose mostly 38.3 µM), without a hit: top-dose activity change, negative = inhibition, usual class: inhibitors; HEK293 cAMP-luciferase reporter cells, luminescence, 24 h; hit rate 0.13% among 410,000;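 further: loss of luciferase light is scored as toxicity; on the % scale 0 is the no-effect control and ±100 the full control effect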
#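 Compound-treated cells are incubated 24 hr at 37 deg C under 5% CO2 after a 12 hour attachment period, then luciferase detection reagent is added and luminescence is measured following 12 min at room temperature; lowered signal indicates toxicity.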
# GLP-1R inv ag: GLP-1 receptor (human) inverse agonism; Potency, µM (top dose mostly 38.3 µM), inactives show at the highest dose activity change, negative = inhibition, usual class: inhibitors; P43220; hit rate 1.6% among 410,000; HEK293 GLP-1R CRE-luciferase, luminescence, 24 h; GLP-1R form is constitutively active; AID 624417; further: on the % scale 0 is the no-effect control and ±100 the full control effect; nearly all actives have a fitted effect of over 55% in size
#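 HEK293 cells stably co-expressing constitutively active GLP-1R and a cAMP-responsive luciferase reporter were seeded in DMEM with 10% Nu serum, given compounds after 12 h, and incubated 24 h at 37 deg C. Luminescence was then read.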
# * marks the source's active call; other numbers are inactive results; i = inactive; ? = inconclusive; · = no result given; [ ] = remark or other dose. The call rests on the fitted dose curve; in most records, active means well fitted curve in the direction sought with a large enough effect; inconclusive means small, poorly fitted or top-dose-only effect, or another doubt; inactive means no such curve, though single readings can be large; an effect the other way counts as inactive or inconclusive. Potency means the concentration at half of the fitted maximal effect.
SMILES,BRCA1 expr up,GLP1R ag,GLP1R cytotox,GLP-1R inv ag
c1ccc2oc(-c3[nH]ncc3CN3CCSCC3)cc2c1,0%,6%,-9%,?
CN(C)c1ccc(C=Cc2cnccn2)cc1,?,1%,388%,?
CC1(C)CC(=O)C=C(c2ccc(CO)cc2)C1=O,-12%,10%,2%,16%
C=CCc1ccccc1OCC(O)CN1CCN(c2ccccc2F)CC1 (centres undefined),-50%,-6%,-19%,10µM*
Cc1sc(NC(=O)c2ccco2)c(CN2CCN(c3ccccc3)CC2)c1C,-39%,1%,-10%,0%
CCOC(=O)CC(NC(=O)CCc1c(C)nc2cc(-c3ccccc3)nn2c1C)c1ccc(C)cc1 (centres undefined),-18%,-2%,-1%,?
COc1ccc(NC(=O)Nc2ccc(F)cc2F)c(C)c1,18%,-5%,-10%,-26%
CCCC/C=C1\CCc2c([nH]c3ccccc23)C1=O,1.4µM*,-4%,-6%,-54%
COC(=O)c1ccc(NC(=O)CN(Cc2ccccc2)S(=O)(=O)c2ccc(Cl)cc2)cc1,·,·,-16%,8.9µM*
C=CCNC(=S)NNC(=O)COc1ccc(Br)cc1,14%,-1%,-22%,-3%
COc1ccc(C)cc1NC(=O)C1CCN(C(=O)c2ccc(C(C)(C)C)cc2)CC1,6%,23%,-19%,8.9µM*
CCN(Cc1nc2ccccc2c(=O)[nH]1)C(=O)COc1ccccc1-c1ccccc1,-4%,-5%,?,11µM*
COc1ccc(CCNCC(=O)Nc2ccc(C)c(Br)c2)cc1OC,-25%,-3%,-10%,11µM*
COCC(=O)OC1CCn2c1nc1c2C(=O)C(C)=C(NC(C)=O)C1=O (centres undefined),-83%,-13%,11µM*,10µM*
CC(C)(C)n1cnc2cc(NCc3ccccc3Cl)ccc21,90%,10%,-10%,-22%
COc1ccccc1C(=O)c1cn(CC(=O)Nc2ccccc2F)c2nc(C)ccc2c1=O,·,·,1%,3%
CC(C)=CCC[C@H](C)C[C@@H]1Cc2[nH][nH]c(=O)c2[C@@H](c2ccc(F)cc2)O1,9%,6%,-16%,5.6µM*
O=S(=O)(c1ccccc1)n1ccc(-c2cnc(-c3ccccc3)s2)n1,7.9µM*,4%,-14%,0%
Cc1cccc(N(C(=O)c2csnn2)C(C(=O)NCc2ccccc2)c2ccc(C)o2)c1 (centres undefined),-26%,12%,-9%,?
Cc1cccc(-c2nnc(-c3ccc(N)cc3)o2)c1,?,-3%,-6%,47%
Cc1ccc(S(=O)(=O)NCc2ccc(C(=O)N3CCN(c4ccccn4)CC3)cc2)cc1,-5%,-6%,-24%,13µM*
CCc1cccc(NC(=O)c2ccc(CNS(=O)(=O)c3ccc4c(c3)C(C)(C)C(=O)N4C)cc2)c1,·,·,-18%,10µM*
CCN(CC)CCN1C(=O)C(=O)/C(=C(/O)c2ccc(S(=O)(=O)N3CCOCC3)cc2)C1c1ccc(C)cc1 (centres undefined),0%,-4%,0%,-7%
CN1CCC(N(C)C(=O)c2cc(S(=O)(=O)N(C)c3ccccc3)ccc2Cl)CC1,-6%,-5%,0%,17%
CCC(CC)C(=O)Nc1nnc(S(=O)(=O)N2CCCCCC2)s1,-9%,16%,-3%,7.9µM*
SMILES,BRCA1 expr up,GLP1R ag,GLP1R cytotox,GLP-1R inv ag
Cn1cccc1C(=O)C(=O)Nc1ccccc1C(F)(F)F,3%,5%,8%,-10%
CCOC(=O)c1cccc(Nc2ccc3cc(S(=O)(=O)N4CCCCC4)ccc3n2)c1,·,·,-26%,?
CCC(=O)Nc1ccc2c(c1)ncn2-c1ccc(OC)cc1,80%,14%,-18%,6%
O=C(Nc1ccccc1F)NC1CC1,19%,2%,14%,38%
CN(C)c1ccc(/C=C/c2ccncc2)cc1,7.9µM*,5%,105%,39%
Cc1nc(-c2ccc3c(c2)OCO3)cs1,?,-1%,-4%,19%
CC1(C)Cc2ccccc2-c2nc3ccccc3c(=O)n21,4%,11%,0%,7.9µM*

# Screening data as filed in PubChem.
